These results are taken from PubChem BioAssay.

For assay [1], the system named is Human papillomavirus type 1a protein E7 (residues 44-93). In words: small molecules binding HPV E7 44-93 – biochemical, small-molecule microarray, residues 44-93, 635 nm fluorescence, primary screen (AID 1108).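 Further: E7 fragment applied at 1 µg/mL in TBST for 1 h at 4 C; score combines spot fluorescence with its signal to noise ratio.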 Particulars: fluorescence 635 nm, higher = more signal.
Assay [2] in a line: hepatitis C replication reporter changes, two-sided – Huh7 cells, luciferase reporter, HCV replication inhibitor project, primary screen (AID 1109).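 Further: huh7 hepatoma cells harbouring a luciferase neomycin HCV replicon reporter; luciferase luminescence as measure of HCV replicon replication; test concentration not given here.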 Particulars: Huh7 HCV replicon luciferase reporter, 48 h; higher = more signal.
The target of assay [3] is Left-right determination factor 2 (Homo sapiens) (UniProt O00292). Briefly: small molecules binding LEFTY2 protein – biochemical, small-molecule microarray, 635 nm fluorescence scan, primary screen (AID 1110). The note with it: higher = more signal.
The target in assay [4] is Calmodulin-1 (Homo sapiens) (UniProt P0DP23). Briefly: small molecules binding calmodulin-1 with EGTA – biochemical, small-molecule microarray, Cy5-labelled CALM1, profiling panel (AID 1111).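 Further: labelled calmodulin applied in Tris saline Tween buffer holding calcium plus EGTA and DTT.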 The note with it: Cy5-CALM1 binding fluorescence, higher = more signal.
Assay [5] shares this target. Briefly: small molecules binding Ca-loaded calmodulin-1 – biochemical, small-molecule microarray, Cy5-labelled CALM1, plus calcium, artefact control for SMM control-protein annotation, profiling panel (AID 1112).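 Further: score merges spot fluorescence with signal to noise from triplicate slides.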 Particulars: Cy5-CALM1 binding fluorescence, higher = more signal.
Assay [6] is described as follows: probe aWnt5a binding to arrayed compounds – biochemical, biotinylated probe, 635/667 nm fluorescence, primary screen (AID 1113).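 Further: score merges 667 nm fluorescence intensity with signal-to-noise per printed feature.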 Particulars: small-molecule microarray, higher = more signal.
Assay [7] can be described thus: probe aShh binding to arrayed compounds – biochemical, biotinylated probe, 635/667 nm fluorescence, primary screen (AID 1114).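 Further: probe is biotin-labelled aShh protein from a stem cell growth factor screen; measures binding of labelled protein to compounds printed on the slide; score merges feature fluorescence at 667 nm with signal-to-noise.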 Particulars: small-molecule microarray, higher = more signal.
Assay [8] in a line: probe aNog binding to arrayed compounds – biochemical, biotinylated probe, 635/667 nm fluorescence, primary screen (AID 1115).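 Further: probe is biotinylated aNog protein used at 0.15 µg/mL for 1 h at 4 C; z-score combines 667 nm fluorescence of each spot with its signal to noise.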 The note with it: small-molecule microarray, higher = more signal.
Assay [9] concerns the target Torsin-1A-interacting protein 1 (Homo sapiens) (UniProt Q5JTV8). Briefly: compound microarray binding of lysate hLAP1 – cell lysate, small-molecule microarray, COS7 lysate, 635/667 nm fluorescence, primary screen (AID 1116). The note with it: 635 nm fluorescence, higher = more signal.
Assay [10] has as its target Alpha-bungarotoxin (Bungarus multicinctus) (UniProt P60615). In words: compounds binding labelled alpha-BTX control protein – biochemical, small-molecule microarray, Alexa647 label, 635/667 nm fluorescence, artefact control for SMM control protein annotation, profiling panel (AID 1117). The note with it: alpha-BTX-A647 binding fluorescence, higher = more signal.
A further assay addresses Albumin (Bos taurus) (UniProt P02769). Briefly: compounds binding labelled BSA control protein – biochemical, small-molecule microarray, Alexa647 label, 635/667 nm fluorescence, artefact control for SMM control protein annotation, profiling panel (AID 1118).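 Further: score merges 667 nm emission intensity and signal-to-noise per printed compound spot.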 Particulars: BSA-A647 binding, fluorescence 635 nm, higher = more signal.
Assay [11] in a line: probe aXIP binding to arrayed compounds – biochemical, NeuroSMM set, 635/667 nm fluorescence, primary screen (AID 1119).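 Further: probe is the protein aXip251-270 applied at 1 µg/mL to compound-printed slides; binding of probe to printed compounds measured as 667 nm fluorescence plus signal to noise.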 Particulars: small-molecule microarray, higher = more signal, called active from +8 up or from −8 down.
Assay [12] can be described thus: probe aNOTCH3 binding on compound microarray – biochemical, small-molecule microarray, 635/667 nm fluorescence, primary screen (AID 1120).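 Further: probe is a biotin-tagged antibody raised against NOTCH3 rather than NOTCH3 protein; score merges spot fluorescence near 667 nm with spot signal to noise.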 The note with it: higher = more signal.
Assay [13] in a line: probe aNOTCH2 binding on compound microarray – biochemical, small-molecule microarray, 635/667 nm fluorescence, primary screen (AID 1121).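 Further: score merges feature fluorescence read at 667 nm with its signal to noise.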 The note with it: higher = more signal.
Assay [14] concerns the target Carbonic anhydrase 2 (Homo sapiens) (UniProt P00918). In words: compounds binding carbonic anhydrase 2 – biochemical, small-molecule microarray, Alexa647-labelled CAII, profiling panel (AID 1122). Particulars: CAII-A647 binding fluorescence, higher = more signal.
Assay [15] is described as follows: COS7 lysate on small-molecule microarray, probe aHis, 635 nm (AID 1123).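 Further: z-score combines 667nm fluorescence intensity with signal-to-noise per printed compound spot.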 Particulars: COS7 cell lysate, fluorescence, higher = more signal.
Assay [16] is described as follows: probe aLAP1 signal on lysate-treated microarray – cell lysate, small-molecule microarray, COS7 lysate, primary screen (AID 1124).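 Further: lysate comes from COS7 cells expressing LAP1 and is applied at 0.3 µg/mL; score merges spot fluorescence near 667 nm with signal-to-noise over triplicate slides.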 The note with it: probe aLAP1, fluorescence, higher = more signal.
The next assay has as its system Sam68 (KHDRBS1). In words: compounds binding KHDRBS1 protein – biochemical, small-molecule microarray, 635 nm fluorescence, primary screen (AID 1125).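 Further: score merges 667 nm channel intensity with signal to noise over triplicate slides.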 The note with it: higher = more signal.
The test system of assay [17] is Chordin-like protein 2 (CHRDL2). Briefly: compounds binding chordin-like 2 – biochemical, small-molecule microarray, 635 nm fluorescence, primary screen (AID 1126).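 Further: printed compound slides probed with Chrdl2 protein at 4 µg/mL for 1 h at 4 C; score merges 667 nm emission intensity with signal to noise over three replicate slides.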 Particulars: fluorescence 635 nm, higher = more signal.
Assay [18] has as its target Concanavalin-A (Canavalia ensiformis) (UniProt P02866). In words: compounds binding concanavalin A lectin – biochemical, small-molecule microarray, Alexa647 label, 635 nm, artefact control for SMM control protein annotation, primary screen (AID 1127).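 Further: z combines 667 nm emission intensity with signal-to-noise across three replicate slides.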 The note with it: ConA-A647 binding fluorescence, higher = more signal.

The source made the active and inactive calls.

Chain of Albumin (Bos taurus) (P02769 whole entry, looked up): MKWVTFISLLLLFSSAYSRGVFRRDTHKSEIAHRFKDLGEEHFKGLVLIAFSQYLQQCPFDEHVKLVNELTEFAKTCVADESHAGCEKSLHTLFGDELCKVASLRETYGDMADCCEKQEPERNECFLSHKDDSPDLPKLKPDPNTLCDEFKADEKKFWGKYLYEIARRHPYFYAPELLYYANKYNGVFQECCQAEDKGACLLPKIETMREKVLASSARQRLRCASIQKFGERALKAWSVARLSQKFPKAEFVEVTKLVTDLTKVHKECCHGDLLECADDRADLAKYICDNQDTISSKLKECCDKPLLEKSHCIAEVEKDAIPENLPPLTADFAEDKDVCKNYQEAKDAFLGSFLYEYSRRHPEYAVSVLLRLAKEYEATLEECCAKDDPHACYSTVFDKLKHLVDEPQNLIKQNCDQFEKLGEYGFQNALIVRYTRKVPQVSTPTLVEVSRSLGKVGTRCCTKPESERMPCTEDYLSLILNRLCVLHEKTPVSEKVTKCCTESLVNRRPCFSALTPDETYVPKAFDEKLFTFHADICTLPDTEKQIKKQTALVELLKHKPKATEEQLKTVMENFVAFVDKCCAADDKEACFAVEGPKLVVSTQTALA
Chain of Concanavalin-A (Canavalia ensiformis) (P02866 whole entry, looked up): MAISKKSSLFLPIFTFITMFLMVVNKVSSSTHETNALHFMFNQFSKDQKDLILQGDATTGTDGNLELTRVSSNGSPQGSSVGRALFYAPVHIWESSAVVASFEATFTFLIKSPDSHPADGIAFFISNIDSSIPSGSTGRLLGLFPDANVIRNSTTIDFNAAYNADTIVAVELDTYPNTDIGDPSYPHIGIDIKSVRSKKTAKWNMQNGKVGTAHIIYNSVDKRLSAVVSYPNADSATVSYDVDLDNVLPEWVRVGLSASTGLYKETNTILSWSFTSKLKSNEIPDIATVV
Chain of Torsin-1A-interacting protein 1 (Homo sapiens) (Q5JTV8 whole entry, looked up): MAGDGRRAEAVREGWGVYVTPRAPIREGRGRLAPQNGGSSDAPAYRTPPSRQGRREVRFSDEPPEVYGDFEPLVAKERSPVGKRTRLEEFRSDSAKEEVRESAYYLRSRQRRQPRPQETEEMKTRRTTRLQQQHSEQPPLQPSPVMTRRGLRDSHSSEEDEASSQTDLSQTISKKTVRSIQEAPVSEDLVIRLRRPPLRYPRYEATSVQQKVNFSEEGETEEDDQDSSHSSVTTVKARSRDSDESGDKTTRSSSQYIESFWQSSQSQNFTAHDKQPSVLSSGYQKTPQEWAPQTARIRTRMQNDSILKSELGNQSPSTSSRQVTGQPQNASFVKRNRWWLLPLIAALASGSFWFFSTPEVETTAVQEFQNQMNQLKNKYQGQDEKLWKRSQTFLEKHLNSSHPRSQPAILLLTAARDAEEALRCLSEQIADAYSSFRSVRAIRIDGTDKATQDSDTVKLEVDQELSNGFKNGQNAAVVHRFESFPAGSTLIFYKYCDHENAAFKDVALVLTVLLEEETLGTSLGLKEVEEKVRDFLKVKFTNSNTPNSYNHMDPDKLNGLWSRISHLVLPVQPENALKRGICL
Chain of Left-right determination factor 2 (Homo sapiens) (O00292 whole entry, looked up): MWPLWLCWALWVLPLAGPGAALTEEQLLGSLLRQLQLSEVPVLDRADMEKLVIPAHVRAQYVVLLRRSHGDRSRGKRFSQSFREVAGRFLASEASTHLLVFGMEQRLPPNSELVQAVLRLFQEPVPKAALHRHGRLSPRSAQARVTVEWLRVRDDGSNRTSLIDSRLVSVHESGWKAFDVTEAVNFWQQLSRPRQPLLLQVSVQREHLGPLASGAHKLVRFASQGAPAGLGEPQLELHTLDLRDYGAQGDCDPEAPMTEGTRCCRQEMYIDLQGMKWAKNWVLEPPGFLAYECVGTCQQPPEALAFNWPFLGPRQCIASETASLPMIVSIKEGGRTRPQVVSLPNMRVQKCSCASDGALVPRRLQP
Chain of Alpha-bungarotoxin (Bungarus multicinctus) (P60615 whole entry, looked up): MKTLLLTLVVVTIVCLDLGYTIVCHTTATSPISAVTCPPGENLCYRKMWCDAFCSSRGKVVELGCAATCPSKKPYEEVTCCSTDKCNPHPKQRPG

In the case of `C=C(C(=O)CC[C@H](OC(C)=O)c1cccc(OCCO)c1)C(C)C`, the composite z-score in assay [1] is -0.521; in [3] it was -0.728; in assay [4], -0.765; in assay [5], -0.608; in assay [6] it was -0.206; in assay [7], -0.117. Besides, the composite z-score in assay [8] was -0.107; in assay [9], -0.397; in assay [10], 1.98; with Albumin (Bos taurus), -0.757; in assay [12], -0.135; in assay [13], -0.148. The composite z-score was -0.382 in assay [14]; 0.409 in assay [15]; -0.326 in assay [16]; -0.0177 in the assay on Sam68 (KHDRBS1); -1.23 in assay [17]; -1.21 in [18]. The z-score in [2] is -1.01. For the same compound, the composite Z-score in assay [11] was 0.562 (inactive).
On to `Cc1ccc(S[C@]2(C(=O)NCC(F)(F)F)CC(=O)N(Cc3ccccc3)[C@@H]2c2ccc(CO)cc2)cc1`, for which the composite z-score in assay [1] was -0.341; in assay [3], -1.73; in assay [4] it was -0.23; in assay [5] it was 0.526; in [6] it was -0.169; in [7], -0.268. In addition, the composite z-score was -0.186 in assay [8]; 0.122 in assay [9]; -0.0421 in assay [10]; -0.597 with Albumin (Bos taurus); -0.115 in assay [12]; -0.119 in assay [13]. In addition, the composite z-score was 0.699 in assay [14]; 0.973 in assay [15]; -0.0477 in assay [16]; 0.619 in the assay on Sam68 (KHDRBS1); -1.23 in [17]; -0.643 in assay [18]. The z-score in [2] is -1.54. Further, in [11], the composite Z-score was 0.363 (inactive).
For the compound `C=CC[C@]12N=C(c3ccc(OCCCO)cc3)O[C@H]1c1ccccc1N(C)C2=O`, the composite z-score in assay [1] was 0.871; in assay [3], 0.0374; in [4], 0.287; in assay [5] it was -0.274; in assay [6] it was 0.0169; in [7] it was 0.287. Also, the composite z-score was found to be 1.99 in [8]; 1.41 in assay [9]; 0.707 in [10]; 0.0095 with Albumin (Bos taurus); 0.336 in assay [12]; 0.0424 in assay [13]. Further, the composite z-score in assay [14] came out at 0.308; in assay [15], 2.73; in assay [16], 1.14; with Sam68 (KHDRBS1) it was 1.21; in [17], 0.76; in [18] it was 0.989. In [2], this compound gave a z-score of -1.57. Moreover, the composite Z-score in assay [11] is 2.56 (inactive).
With `COc1ccc(CCNC(=O)[C@@]2(Sc3ccc(C)cc3)CC(=O)N(Cc3cc(C(F)(F)F)cc(C(F)(F)F)c3)[C@@H]2c2ccc(CO)cc2I)cc1`, the composite z-score in [1] was 1.27; in assay [3] it was -1.07; in assay [4], 0.435; in assay [5], -0.45; in [6], -0.0869; in assay [7], 0.23. The composite z-score in assay [8] was -0.0592; in assay [9], 0.282; in [10], 1.73; in the assay with Albumin (Bos taurus), 0.259; in [12], -0.193; in assay [13], -0.106. Also, the composite z-score in [14] is 0.684; in assay [15], 1.54; in [16], 0.227; with Sam68 (KHDRBS1), 0.677; in assay [17] it was -0.596; in [18], 0.759. Also, the z-score in assay [2] was -1.89. Further, in assay [11], the composite Z-score was 1.4 (inactive).
Regarding `C=C(COC)/C(=C/C[C@@H](OC(=O)c1ccncc1)c1ccc(CO)o1)c1cnc2ccccc2c1`, the composite z-score is 1.42 in assay [1]; 1.03 in [3]; 0.274 in [4]; -0.851 in assay [5]; 0.0037 in [6]; 0.365 in assay [7]. In addition, the composite z-score in [8] was 0.557; in [9], 1.83; in assay [10], 2.65; in the assay with Albumin (Bos taurus) it was 0.516; in [12] it was 0.412; in assay [13], -0.14. Moreover, the composite z-score is 0.951 in assay [14]; 0.831 in [15]; 0.589 in assay [16]; 1.3 with Sam68 (KHDRBS1); 1.47 in assay [17]; 1.23 in assay [18]. The z-score in [2] is -0.632. For the same compound, in assay [11], the composite Z-score was 1.35 (inactive).
